Laboratory results as given in PubChem BioAssay (NCI).
This is part of a sample that, as a whole, favours compounds with a hit. Of some 83,000 tested, about 20% had one in any assay.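 How to read the values: 0–100, growth inhibition (40 = 60% inhibited); 0, no net growth; -100 to 0, cell death (-40 = 40% of starting cells died; -100 = all dead).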 A number with no mark means an inactive call. Calls of active or inactive are those of the source. The calls were made as follows: active = growth percent below 10; inactive = the rest.

How the values were obtained:
Experiment in all cases: NCI-60 one-dose screen, 48 h (100 = growth as untreated, 0 = no growth, -100 = all killed)
Conditions in all cases: 10 µM unless noted
SR leukemia = tested on: SR leukemia
RPMI-8226 leukemia = tested on: RPMI-8226 leukemia
OVCAR-8 ovarian = tested on: OVCAR-8 ovarian
OVCAR-5 ovarian = tested on: OVCAR-5 ovarian
OVCAR-4 ovarian = tested on: OVCAR-4 ovarian
IGROV1 ovarian = tested on: IGROV1 ovarian
OVCAR-3 ovarian = tested on: OVCAR-3 ovarian
HS 578T breast = tested on: HS 578T breast
NCI/ADR-RES ovarian = tested on: NCI/ADR-RES ovarian
SK-OV-3 ovarian = tested on: SK-OV-3 ovarian

SMILES | growth (SR leukemia) | growth (RPMI-8226 leukemia) | growth (OVCAR-8 ovarian) | growth (OVCAR-5 ovarian) | growth (OVCAR-4 ovarian) | growth (IGROV1 ovarian) | growth (OVCAR-3 ovarian) | growth (HS 578T breast) | growth (NCI/ADR-RES ovarian) | growth (SK-OV-3 ovarian)
COc1ccc(CCN2CC=Cn3c2nc2ccccc2c3=O)cc1 | 22.1% | 21.4% | 22.2% | 45% | 41.6% | 32.2% | -1.6% (active) | 37.9% | 15% | 
COc1cc(NCCCCN=C(N)NC(N)=NC(C)C)c2ncccc2c1 | 98.2% | 17.5% | 45.4% | 87.2% | -9.62% (active) | -31.9% (active) | -43.7% (active) | 100% |  | 
CN(C)c1ccc(/C=C\C2=[N+](C)c3ccccc3C2(C)C)cc1 | 25% | 66.5% | 20.8% | 27.9% | 35.5% | 9.25% (active) | -9.9% (active) |  | 84.1% | -11.6% (active)
CC(=O)O[C@H]1CC[C@]2(C)[C@H]3CC[C@@H]4[C@H]5[C@H](C(C)C)CC[C@]5(C(=O)OCC(CO)(CO)N=C(N)N)CC[C@@]4(C)[C@]3(C)CC[C@H]2C1(C)C | -13.6% (active) | 4.55% (active) | -31.9% (active) | 99.1% | 87.9% | 24.3% | 18.9% |  | 76.8% | 91.2%
COC(=O)C12C3C(=O)N(c4ccc(OC)cc4)C(=O)C3C(c3cn(-c4ccccc4)nc3C)N1[C@H](c1cn(-c3ccccc3)nc1C)[C@@H]1C(=O)N(c3ccc(OC)cc3)C(=O)[C@@H]12 (some centres not stated) | 91% | 106% | 99% | 103% | 108% | 107% | 104% | 106% | 97.4% | 
NS(=O)(=O)N(c1cc(C(F)(F)F)cc(C(F)(F)F)c1)C1CCN(Cc2ccc(F)cc2)CC1 | -35.1% (active) | 28.1% | 73.2% | 90.9% | 72.4% | 61.9% | 60% | 84% |  | 
NC1=CC(=O)C(=O)c2ccccc21 | 81.8% | 79.3% | 64.2% | 93.3% | 69.3% | 89.7% | 84.1% |  | 58.7% | 92.6%
Cc1ccc(N)cc1F | 121% | 121% | 96.4% | 109% | 113% | 104% | 102% |  | 94.2% | 102%
NS(=O)(=O)c1ccc(-n2ncc3c(=O)[nH]c(CN4CCN(c5cc6c(cc5F)c(=O)c(C(=O)O)cn6C5CC5)CC4)nc32)cc1 | 97.2% | 105% | 97.8% | 97.6% | 104% | 92.8% | 107% |  | 94.4% | 107%
Cn1cc(-c2csc(-c3cn(C)c4ncccc34)n2)c2ccccc21 | 9.51% (active) | 22.4% | 30.2% | 64.6% | 71.6% | 42.8% | -4.76% (active) |  | 22.8% | 36.6%
O=C1C[C@H](N2C(=O)c3ccccc3S2(=O)=O)C2CO[C@@H]1O2 | 10.3% | 91.1% | 93.7% | 97.5% | 84.3% | 103% | 86.9% | 102% |  | 
COc1c(C2CC(=O)Nc3c2cnn3Cc2ccco2)cc2c(c1OC)OCO2 (configuration not stated) | 2.13% (active) | -1.94% (active) | 18% | 40.8% | 39.2% | 52.8% | -35.9% (active) | 30.4% |  | 
C/C(=C(/c1ccc(O)cc1)c1ccc(OCCN2CCCC2)cc1)c1ccccc1 | -11.3% (active) | 11.9% | 83% | 80.5% | 54.5% | 76.1% | 74% |  | 62.9% | 80.1%
C#Cc1nc(Nc2cc(C)[nH]n2)c2ccccc2n1 | 3.84% (active) | -16.5% (active) | -19.2% (active) | -28.5% (active) | -55.2% (active) | -62.7% (active) | -71% (active) |  | 9.77% (active) | 21.1%
Cc1ccc(C2CC3c4ccccc4C2C2CCCCN32)cc1 (configuration not stated) | 106% | 60.1% | 109% | 96.2% | 82.6% |  | 67.7% | 93.3% | 94.1% | 91.7%
COc1cc(C2CC(=O)c3c(C)nn(-c4nc5ccccc5[nH]4)c3C2)cc(OC)c1OC (configuration not stated) | 87.7% | 92.1% | 25.7% | 90.4% | -35.4% (active) |  | 67.2% |  | 64.9% | 17.9%

SMILES | growth (SR leukemia) | growth (RPMI-8226 leukemia) | growth (OVCAR-8 ovarian) | growth (OVCAR-5 ovarian) | growth (OVCAR-4 ovarian) | growth (IGROV1 ovarian) | growth (OVCAR-3 ovarian) | growth (HS 578T breast) | growth (NCI/ADR-RES ovarian) | growth (SK-OV-3 ovarian)
CCN(CC)CCCNc1cccc2c(SCc3ccccc3)ccnc12 | -27.9% (active) | -39.7% (active) | 89.9% | 107% | 104% | -40.3% (active) | 36.8% |  | 42% | 97.8%
Cc1ccc2cnc(N)c(C#Cc3cncc(C(=O)Nc4ccc(CN5CCN(C)CC5)c(C(F)(F)F)c4)c3)c2c1 | -31.2% (active) | -31.4% (active) | -85.4% (active) | -89% (active) | -88% (active) | -59.8% (active) | -97.6% (active) | -39.2% (active) | -67.2% (active) | 
CCN(C(=O)CN1CCN(c2cc3c(cc2F)c(=O)c(C(=O)O)cn3CC)CC1)c1nc(-c2ccccc2)cs1 | -11% (active) | -3.49% (active) | 7.67% (active) | 35.6% | 3.24% (active) | 23.3% | 16.8% | 13.6% | 5.3% (active) | 
CCn1cc2c(cc1=O)-c1nc3ccccc3c3ccnc(c13)C2=O | 15.1% | 80.1% | 55.2% | 105% | 80.7% | 70.2% | 73.8% |  | 71.8% | 45.8%
CCCCN(CCCC)CCC(C)(O)c1cc2ccccc2c2ccccc12 (configuration not stated) | 39.7% | 67.3% | 92.6% | 98.6% | 109% | 6.06% (active) | 69% |  | 67.6% | 99.9%
O=C(Nc1nc(-c2ccccc2)cc(-c2ccc(Cl)cc2)n1)c1ccncc1 | 108% | 92.3% | 100% | 104% | 90.2% | 95.3% | 98.6% |  | 89.1% | 94.6%
COC1C/C(=N\O)C2OC(c3ccccc3)OCC2O1 (configuration not stated) | 109% | 104% | 114% | 109% | 104% | 109% | 110% |  | 103% | 100%
CCCCN(CC)CCCCCCCCCCN1CCCc2cc(OC)ccc21 | -31.7% (active) | -18.4% (active) | 87.5% | 78.8% | 101% |  | 13.6% |  | 25.9% | 88.9%
Cc1noc(C)c1-c1cc(O)cc(C(O)c2ccccc2)c1 (configuration not stated) | 27.1% | 14.9% | 38.6% | 73.3% | 32.5% | 46% | 46.7% |  | 59.2% | 
CNC(=O)c1cc(Oc2ccc3nc(NC(=O)Nc4ccc(N5CCC(N(C)C)CC5)cc4)sc3c2)ccn1 | 0.621% (active) | 74.2% | 89.3% | 114% |  | 89% | 90.1% | 80.9% | 110% | 102%
CNCCCn1c2c(c3ccc([N+](=O)[O-])cc3c1=O)C(=O)c1cc(OC)cnc1-2 | 2.17% (active) | -25.9% (active) | -14.9% (active) | 1.76% (active) |  | 0.722% (active) | -45.1% (active) | 15.6% | -28.8% (active) | -15.8% (active)
CCN(CC)CC(C)Nc1ccc([N+](=O)[O-])c2sc3ccccc3c(=O)c12 (configuration not stated) | -32.3% (active) | -29.7% (active) | 24.6% | 53.9% |  | 22.3% | 36.6% | 27.7% | 34.7% | 33.8%
CS(=O)CCCCCN=C=S (configuration not stated) | -13.9% (active) | 5.22% (active) | -8.89% (active) | 11.6% | 21.4% | 7.98% (active) | -20.4% (active) | 11.6% | 1.36% (active) | 
Cc1cc2cc3cc(C)c(N(C)C)cc3nc2cc1N(C)C | 25% | -0.205% (active) | 22.5% | 53.9% |  | -13.8% (active) | -25.5% (active) | 31.7% | 82.5% | 17.7%
C(=N\Nc1ccccn1)/c1ccccn1 | 15.8% | 35.5% | 13.6% | 40.7% | 10.6% | 10.7% | 7.56% (active) | 62.8% | -9.79% (active) | 
